Shiga toxin inh = inhibitors of Shiga toxin in Vero cells; inhibition, % at 38.7 µM; Vero cells, Shiga toxin protein synthesis inhibition reporter; 9.2% of 290,000 active; in the data active = inhibition mostly above about 28%, no sharp cut-off; inactive = mostly below about 43%
Pf growth 48h = inhibits P. falciparum growth in the first generation, 48 h; P. falciparum luciferase growth in erythrocytes, 48 h; Potency, µM (highest dose often 28.7 µM), usual class: inhibitors; 5.9% of 310,000 active
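Luminescence readout; reporter = integrated firefly luciferase in P. falciparum. RBC culture at 2% hematocrit, 0.1% parasitemia final, 37 C/5% CO2; decreased signal taken as growth inhibition.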
CHX counter = counter-screen hit for Shiga toxin inhibitors, cycloheximide; cell reporter, cycloheximide protein synthesis inhibition counterscreen; max response, %; 12% of 300,000 active; in the data active = max response mostly above about 13%, no sharp cut-off; inactive = mostly below about 14%; also: read at 38.3 µM for the half of the compounds with a filed dose
NS1 inh = inhibitors of influenza NS1 protein function; Potency, µM (series often up to 46.1 µM); 0.4% of 270,000 active; calls by dose curve; also: actives are rising curves; nearly all actives have a fitted effect of over 50% in size
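Read-out: OD600 growth recovery of NS1-expressing budding yeast. Cells grown overnight at 30C in -URA glucose medium, washed, resuspended and diluted 1:100 in 2% galactose assay medium, pH 6.0. Same strain lacking NS1 served as positive control.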
Sm TGR inh = inhibitors of Schistosoma mansoni thioredoxin glutathione reductase; purified TGR, DTNB reduction, TNB absorbance 405 nm; Potency, µM (highest dose often 114 µM), usual class: inhibitors; 3% of 360,000 active; AID 485364; also: nearly all actives have a fitted effect of over 60% in size
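Kinetic colorimetric format: TGR-catalysed, NADPH-driven DTNB reduction monitored via TNB absorbance. Enzyme dispensed at 20 nM; compound exposure 15 min at room temperature before reaction start.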
Pf growth 96h = P. falciparum growth inhibition at 96 hour, primary screen for plastid delayed-death inhibitors. Potency, µM (titrated, usually from 28.7 µM), usual class: inhibitors. 6.9% of 320,000 active. AID 504834. P. falciparum luciferase reporter growth, 96 h
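Readout is luminescence from an integrated firefly luciferase in P. falciparum. Red cells, 2% hematocrit and 0.05% parasitemia final, were cultured with compound through two parasite generations (96 hours) at 37 C, 5% CO2.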
Hits are given with their value. Only some compounds are listed: those with a hit (about 21% of all), similar ones and a draw of the others. Unless noted, calls follow the shape of the dose curve; as a rule, active = well fitted curve in the direction sought with a large enough effect; inconclusive = small, poorly fitted or top-dose-only effect, or another doubt; inactive = no such curve, though single readings can be large; an effect the other way counts as inactive or inconclusive.

`O=C(Nc1ccc(F)c(Cl)c1)C1CCCN(C2=NS(=O)(=O)c3ccccc32)C1` (stereo unspecified) gave Pf growth 48h inconclusive, Sm TGR inh inactive and Pf growth 96h inconclusive.
`CC(C)C12CN3CC(C(C)C)(CN(C1)C3c1ccc(Cl)cc1)C2=O` (stereo unspecified) gave Sm TGR inh inactive.
`Cc1sc2nc(SCC(=O)NCc3ccco3)n(-c3ccccc3)c(=O)c2c1C` gave Shiga toxin inh inactive, Pf growth 48h inactive, CHX counter inactive, NS1 inh inactive, Sm TGR inh inactive and Pf growth 96h inactive.
`CC(CNC(=O)CCc1nnc(CCC2CCCCC2)o1)c1ccccc1` (stereo unspecified) gave Shiga toxin inh inactive, Pf growth 48h inactive, CHX counter 21, NS1 inh inactive, Sm TGR inh inactive and Pf growth 96h inactive.
`COc1ccc(CCNC(=O)C(=O)NCCC2CCCCN2S(=O)(=O)c2ccccc2)cc1` (stereo unspecified) gave Pf growth 48h 14.7µM, Sm TGR inh inactive and Pf growth 96h inactive.
`CCOC(=O)/C(C#N)=C/c1cn(CCOc2ccccc2)c2ccccc12` gave Shiga toxin inh inactive, Pf growth 48h inactive, CHX counter inactive, NS1 inh inactive, Sm TGR inh inactive and Pf growth 96h 9.28µM.
For Cc1ccnc2nc(C(=O)OCCOc3ccc(F)cc3)nn12 the results were Shiga toxin inh inactive, Pf growth 48h inactive, CHX counter inactive, NS1 inh inactive, Sm TGR inh inactive and Pf growth 96h inconclusive.
For COC(=O)[C@@H]1[C@@H](C#N)C2(c3ccccc3-c3ccccc32)N(c2ccc(Cl)cc2)N1C#N the results were Shiga toxin inh 47, Pf growth 48h inactive, CHX counter 12, NS1 inh inactive, Sm TGR inh inconclusive and Pf growth 96h inactive.
N#Cc1c2ccc([N+](=O)[O-])cc2[n+]([O-])n1-c1ccccc1 was read as Pf growth 48h 11.7µM, Sm TGR inh inactive and Pf growth 96h 10.4µM.
Screening O=C(COc1cccc2cccnc12)NCC(F)(F)F returned Shiga toxin inh inactive, Pf growth 48h inactive, CHX counter inactive, NS1 inh inactive, Sm TGR inh inactive and Pf growth 96h inactive.
Screening NC(=O)c1cnn(-c2cc(Oc3ccccc3)ncn2)c1N returned Shiga toxin inh inactive, Pf growth 48h inactive, CHX counter 47.0, NS1 inh inactive, Sm TGR inh inactive and Pf growth 96h inactive.
For C/C(=N\NC(=S)Nc1ccccc1)c1c(O)n(C)c(=O)n(C)c1=O the results were Shiga toxin inh active, Pf growth 48h inactive, CHX counter 42, NS1 inh inactive, Sm TGR inh inactive and Pf growth 96h inactive.
Screening O=c1[nH]c(CN(CCc2ccccc2)S(=O)(=O)c2ccc(Cl)cc2)nc2ccccc12 returned Shiga toxin inh active, Pf growth 48h inactive, CHX counter 21, NS1 inh inactive, Sm TGR inh inactive and Pf growth 96h inactive.
Screening CC1CCCC(C)N1C(=O)CSc1nnc(-c2c[nH]c3ccccc23)o1 (stereo unspecified) returned Shiga toxin inh inactive, Pf growth 48h inconclusive, CHX counter inactive, NS1 inh inactive, Sm TGR inh inactive and Pf growth 96h inactive.
CCc1ccc(Oc2c(C(F)(F)F)oc3c(CN4CCCC(C)C4)c(O)ccc3c2=O)cc1 (stereo unspecified) was read as Sm TGR inh inactive.
Screening Clc1ccc(SCc2csc(N3CCOCC3)n2)cc1 returned Shiga toxin inh 54.5, Pf growth 48h inactive, CHX counter 33.2, NS1 inh inactive, Sm TGR inh inactive and Pf growth 96h inactive.
`O=C(c1ccc(Cl)cc1)N(Cc1ccccc1F)N1C(=O)CCCC1=O` gave Shiga toxin inh inactive, Pf growth 48h inactive, CHX counter inactive, NS1 inh inactive and Pf growth 96h inconclusive.
Screening CC(Nc1cc(N2CCCC2)ccc1[N+](=O)[O-])c1ccccc1 (stereo unspecified) returned Shiga toxin inh inactive, Pf growth 48h 13µM, CHX counter inactive, NS1 inh inactive, Sm TGR inh inactive and Pf growth 96h inconclusive.
Screening CC(C)Nc1nc(NC(C)C)nc(N(C)N)n1 returned Shiga toxin inh inactive, CHX counter inactive, NS1 inh inactive, Sm TGR inh inactive and Pf growth 96h 3.7µM.
`Cc1onc(-c2c(F)cccc2Cl)c1C(=O)N1CCc2ccccc2C1` gave Shiga toxin inh inactive, Pf growth 48h 5.9µM, CHX counter inactive, NS1 inh inactive, Sm TGR inh inactive and Pf growth 96h inconclusive.
`CSc1nnc2c3ccccc3c3ccccc3c2n1` gave Shiga toxin inh inactive, Pf growth 48h inconclusive, CHX counter inactive, NS1 inh inactive, Sm TGR inh inactive and Pf growth 96h inconclusive.

Screens deposited in PubChem by National Center for Advancing Translational Sciences (NCATS).
